Data published in PubChem BioAssay AID1490 (National Center for Advancing Translational Sciences (NCATS), 2009).
Among all 310,000 compounds or so, about 11,000 (3.5%) were called active. Not shown: some 4% with an inconclusive outcome. For the sample, actives were picked, then their nearest neighbours and some compounds at random. A number with no mark means an inactive call. Calls come from the whole dose curve; as a rule, active = well fitted inhibition curve with a large enough effect; inconclusive = small, poorly fitted or top-dose-only effect, or another doubt; inactive = no such curve, though single readings can be large or run the other way.

Biological target: 4'-phosphopantetheinyl transferase ffp (Bacillus subtilis) (UniProt Q9F4F7)
Experiment: qHTS Assay for Inhibitors of Bacillus subtilis Sfp phosphopantetheinyl transferase (PPTase);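 note: the enzyme is Sfp with the accession as filed and its product quenches rhodamine fluorescence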;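 for largest response in the series, negative = inhibition: 0% = enzyme reaction without inhibitor and -100% = no enzyme wells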
Conditions: Biochemical Sfp PPTase activity
Method in brief: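 With Hepes-Na pH 7.6 buffer containing 10 mM MgCl2, Sfp (15 nM) modified BHQ-2-YbbR (12.5 uM) using rhodamine-CoA (5 uM). Two reads 30 minutes apart at 525/598 nm yielded each well's rate.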
Potency is the fitted concentration of half-maximal effect.

SMILES	largest response in the series, negative = inhibition	Potency
O=C(NCCCn1ccnc1)C1CCCN(S(=O)(=O)c2cc(Cl)ccc2Cl)C1 (configuration not stated)	16.2%	–
O=C(c1cnc(Cl)c(Cl)c1)N1CCN(S(=O)(=O)c2ccc(F)cc2)CC1	-5.59%	–
Cc1n[nH]c(=O)nc1N/N=C/c1cccs1	4.06%	–
COc1ccccc1NC(=O)CSc1nc2sc(C)c(C)c2c(=O)n1Cc1ccco1	–	20 µM (active)
O=c1cc(-c2ccc(O)cc2)oc2c(-c3cc(-c4cc(=O)c5c(O)cc(O)cc5o4)ccc3O)c(O)ccc12	-11.5%	–
Cc1ccc(OCc2n[nH]c(=S)n2-c2ccccc2)cc1	5.12%	–
COc1cc(Cl)c(C)cc1NC(=O)CSc1nnc(-c2ccco2)n1CC(C)C	–	44.7 µM (active)
COc1ccccc1Cc1nc(-c2ccc(C)cc2)no1	-1.19%	–
COc1ccc(NC(=O)CSc2nncc(=O)n2N)cc1OC	9.26%	–
Fc1ccccc1Cn1cnc(NC(=S)NCCc2ccccc2)n1	-24.4%	–
CCn1c(SCC(=O)Nc2cc(C)c(Cl)cc2OC)nnc1-c1ccco1	2.43%	–
COC(=O)c1cc(NC(=O)c2cccnc2)ccc1N1CCOCC1	9.31%	–
O=C1CC(Sc2ncn[nH]2)C(=O)N1c1ccccc1 (configuration not stated)	–	56.2 µM (active)
C[C@H]1Cc2c(COc3ccccc3)nc3c(c2CO1)CN(C(=O)NCc1ccco1)CC3	2.41%	–
COC(=O)/C(=C\Nc1ccccc1)NC(=O)c1ccc(Cl)cc1Cl	–	79.4 µM (active)
CC(C)(C)NS(=O)(=O)c1ccc(NC(=O)C2CCCO2)cc1 (configuration not stated)	9.67%	–
CC(=O)N1CCN(c2ccc(NCc3ccc(C(C)C)cc3)cc2)CC1	–	50.1 µM (active)
C=CCn1c(SCC(=O)NCC2CCCO2)nc2sc(C)c(C)c2c1=O (configuration not stated)	13.7%	–
Cc1c(C)c(C)c2[nH]c(=S)[nH]c2c1C	7.86%	–
COc1ccc(CNC(=O)CN(C(=O)c2csnn2)c2cnc3ccccc3c2)cc1	15.4%	–
COC(=O)c1cc(S(=O)(=O)NCC2CCN(Cc3ccc(Cl)cc3)CC2)cn1C	11.4%	–
CCCCN=C1N/C(=C\c2ccco2)C(=O)N1c1ccccc1	–	56.2 µM (active)
Cc1cccc(C)c1NC(=O)COC(=O)c1ccccc1O	-13%	–

SMILES	largest response in the series, negative = inhibition	Potency
O=C(c1ccc[nH]c1=S)N1CCN(S(=O)(=O)c2ccc(Br)cc2Cl)CC1	–	79.4 µM (active)
CCCCNC(=O)c1ccccc1NC(=O)C1=C(C)OCCS1	4.87%	–
CCCCC(C(=O)NC(C)(C)C)N(Cc1ccccc1)C(=O)c1snc(C(N)=O)c1N (configuration not stated)	3.56%	–
O=c1[nH]c(-c2cccs2)nc2ccccc12	-0.0388%	–
CCn1c(SCC(=O)c2ccc(Cl)s2)nnc1-c1cccs1	-7.42%	–
Cn1c(SCc2c(F)cccc2Cl)nnc1-c1cnccn1	-5.8%	–
COc1ccc2c(c1)N(C)/C(=C1/SC(=S)N(NC(C)=O)C1=O)S2	-12.7%	–
CCOC(=O)Cc1csc(NC(=O)CSc2nnc(-c3cccnc3)n2Cc2ccco2)n1	-19.3%	–
Cc1ccc(S(=O)(=O)N2CCC3(CC2)OCCO3)c(C)c1	19.7%	–
CC(C)(C)c1nnc(NC(=O)C2c3ccccc3Oc3ccccc32)s1	–	2.82 µM (active)
CC1(C)C(C=C(Cl)Cl)C1C(=O)NC(O)C(=O)c1ccccc1 (configuration not stated)	3.88%	–
CCOc1cc(C)ccc1OCc1nnc(SCC(=O)Nc2cccc(C(=O)O)c2)n1-c1ccccc1	22.3%	–
S=C(Nc1cccc(Cl)c1)Nc1ccc2c(c1)OCCO2	-5.75%	–
CCOc1ccccc1/C=N/NC(=O)CNC(=O)COc1ccccc1	13.5%	–
CCn1cc(C(=O)N2CC(C)CC(C)C2)c(=O)c2cc(S(=O)(=O)N3CCCC3)ccc21 (configuration not stated)	3.15%	–
CCc1ccc2nc(N(CCCN(C)C)C(=O)c3ccc4c(c3)OCCO4)sc2c1	-7.75%	–
CC(=O)NS(=O)(=O)c1ccc(N/C(N)=N/c2nc(C)cc(C)n2)cc1	6.28%	–
N#CC1(NC(=O)COC(=O)CCN=C2NS(=O)(=O)c3ccccc32)CCCCC1	8.87%	–
Cc1cccc(N2CCN(C(=O)CCS(=O)(=O)c3ccc4c(c3)NC(=O)C(C)S4)CC2)c1C (configuration not stated)	10.9%	–
COC(=O)C1=C(C)N=C2SC(C)C(=O)N2C1/C=C/c1ccccc1 (configuration not stated)	18.9%	–
O=C1CSC(c2ccc(Cl)cc2)N1 (configuration not stated)	–	79.4 µM (active)
CN(CCc1ccccn1)C1CCCN(S(=O)(=O)c2ccccc2Cl)C1 (configuration not stated)	8.81%	–
CCC(C)(C)NC(=O)C1c2ccccc2Oc2ccccc21	14.9%	–

SMILES	largest response in the series, negative = inhibition	Potency
Cc1ccccc1C(=O)Nc1ccc(N2CCCCCC2)cc1	-8.31%	–
O=C(O)CS/C(=C\c1ccc(F)cc1)c1nc2ccccc2s1	27.3%	–
Cc1ccccc1CN1C[C@@H]2C[C@@H](c3cn(C)nc3-c3ccccc3)N3CCC[C@@]23C1=O	–	3.16 µM (active)
CC1CCCCN1C(=O)Cn1c(=O)oc2cc(S(=O)(=O)N3CCCCC3)ccc21 (configuration not stated)	10.7%	–
COCCOC(=O)c1sc(=S)n(CCOC)c1N	–	25.1 µM (active)
Cn1nccc1/C=N\NC(=O)c1ccc(Cl)cc1	9.85%	–
Cc1ccc(S(=O)(=O)N2CCN(C(=O)N3CCOCC3)CC2)c(C)c1	12%	–
CN1CCN(C(=O)c2cnn(-c3ccccc3)c2NC(=O)c2ccc([N+](=O)[O-])cc2)CC1	1.55%	–
CCCn1c2ccccc2c2cnn(CC(=O)NCCCN3CCCCC3CC)c(=O)c21 (configuration not stated)	4.88%	–
NC(=O)CC[C@@H]1NC(=O)[C@H](CO)NC(=O)c2cc([N+](=O)[O-])cc(I)c2NCC[C@@H](C(N)=O)NC1=O	-7.09%	–
O=C(O)C1C2C=CC(C2)C1C(=O)N1CCN(CCO)CC1 (configuration not stated)	–	20 µM (active)
O=C(NC(=S)Nc1ccccc1N1CCCCC1)c1ccc(F)cc1	5.51%	–
CC(C(=O)NC1CCS(=O)(=O)C1)N1C(=O)/C(=C/c2ccc(Cl)cc2)SC1=S (configuration not stated)	-16.1%	–
COC(=O)N/N=C/c1ccc(-c2ccc(Cl)c(Cl)c2)o1	-3.69%	–
COc1ccccc1Oc1ccc(N2CC(C(=O)OCC(=O)c3ccc(F)cc3)CC2=O)cc1 (configuration not stated)	-1.84%	–
CS(=O)(=O)Nc1cccc(C2=NN(C(=O)c3cccc(F)c3)C(c3cccs3)C2)c1 (configuration not stated)	4.93%	–
CC(C)CCN(C(=O)c1csnn1)C(C(=O)NC1CCCC1)c1ccccc1 (configuration not stated)	13.6%	–
Cc1sc2nc(SCCO)n(-c3ccccc3)c(=O)c2c1C	27.7%	–
Cc1nnc(SCC(=O)Nc2cccc(N)c2)n1-c1ccccc1	20%	–
CC1(C)OC2CO[C@]3(COS(N)(=O)=O)OC(C)(C)OC3C2O1 (some centres not stated)	20.4%	–
O=C(O)CCC(=O)N(Cc1ccccc1)Cc1ccccc1	17.6%	–
